Laboratory results from PubChem BioAssay (NCI).
This is part of a sample that, as a whole, favours compounds with a hit. Of some 83,000 tested, about 20% had one in any assay.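 How to read the values: 0–100, growth inhibition (40 = 60% inhibited); 0, no net growth; -100 to 0, cell death (-40 = 40% of starting cells died; -100 = all dead).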 Calls of active or inactive are those of the source. Rule for the calls: active = growth percent below 10; inactive = the rest.

Legend:
Test in all cases: NCI-60 one-dose screen, 48 h (100 = growth as untreated, 0 = no growth, -100 = all killed)
Details in all cases: 10 µM unless noted
SR leukemia = system: SR leukemia
RPMI-8226 leukemia = system: RPMI-8226 leukemia
OVCAR-8 ovarian = system: OVCAR-8 ovarian
OVCAR-5 ovarian = system: OVCAR-5 ovarian
OVCAR-4 ovarian = system: OVCAR-4 ovarian
SK-OV-3 ovarian = system: SK-OV-3 ovarian
IGROV1 ovarian = system: IGROV1 ovarian
OVCAR-3 ovarian = system: OVCAR-3 ovarian
HS 578T breast = system: HS 578T breast
NCI/ADR-RES ovarian = system: NCI/ADR-RES ovarian
T-47D breast = system: T-47D breast
BT-549 breast = system: BT-549 breast
MDA-MB-435 melanoma = system: MDA-MB-435 melanoma
SW-620 colon = system: SW-620 colon
MCF7 breast = system: MCF7 breast
HCT-116 colon = system: HCT-116 colon
HCC-2998 colon = system: HCC-2998 colon
KM12 colon = system: KM12 colon

Measured: growth

O=C1/C(=C/c2ccc([N+](=O)[O-])cc2)CN(C(=O)CCN2CCC(=NO)CC2)C/C1=C\c1ccc([N+](=O)[O-])cc1
active: SR leukemia 8.69% | RPMI-8226 leukemia -34.8% | OVCAR-8 ovarian 6.6% | OVCAR-5 ovarian -41.3% | OVCAR-4 ovarian -8.21% | IGROV1 ovarian -21.2% | OVCAR-3 ovarian -59% | NCI/ADR-RES ovarian 7.5% | BT-549 breast -40.7% | MDA-MB-435 melanoma -52.1% | SW-620 colon -53.2% | MCF7 breast -55.4% | HCT-116 colon -67.4% | HCC-2998 colon -72.2% | KM12 colon -55.3%
inactive: SK-OV-3 ovarian 17.3% | HS 578T breast 22.8% | T-47D breast 10.1%

Nc1ncnc2c1c(-c1ccc(Oc3ccccc3)cc1)nn2C[C@@H]1SSC[C@@H]1O
inactive: RPMI-8226 leukemia 51.5% | OVCAR-8 ovarian 69.9% | OVCAR-5 ovarian 78.3% | OVCAR-4 ovarian 44.6% | HS 578T breast 56.6% | NCI/ADR-RES ovarian 61.3% | BT-549 breast 83% | SW-620 colon 25.4% | HCC-2998 colon 56.5% | KM12 colon 37.2%
active: SR leukemia -37.4% | SK-OV-3 ovarian 3.68% | IGROV1 ovarian -6.92% | OVCAR-3 ovarian 3.23% | T-47D breast -30.9% | MDA-MB-435 melanoma -90.9% | MCF7 breast -4.42% | HCT-116 colon 7.61%

Nc1cccc(-c2nc3sccn3c2-c2ccnc(NCCCNS(=O)(=O)c3cccc4ccccc34)n2)c1
active: RPMI-8226 leukemia 8.33% | T-47D breast -2.4% | BT-549 breast 7.66%
inactive: SR leukemia 38.7% | OVCAR-8 ovarian 23.5% | OVCAR-5 ovarian 92.1% | OVCAR-4 ovarian 24.6% | SK-OV-3 ovarian 63.1% | IGROV1 ovarian 36.7% | OVCAR-3 ovarian 37.6% | HS 578T breast 44.7% | NCI/ADR-RES ovarian 38.3% | MDA-MB-435 melanoma 23.2% | SW-620 colon 68.2% | MCF7 breast 25.2% | HCT-116 colon 36.1% | HCC-2998 colon 60.7% | KM12 colon 23.6%

COc1ccc(C(=O)NC(=O)Nc2cc3c(cc2F)/C(=C/c2[nH]c(C)c(CCC(=O)O)c2C)C(=O)N3)c(F)c1
active: RPMI-8226 leukemia -2.09% | OVCAR-8 ovarian 6.72%
inactive: SR leukemia 26.5% | OVCAR-5 ovarian 63.1% | OVCAR-4 ovarian 80.3% | SK-OV-3 ovarian 60.5% | IGROV1 ovarian 37.4% | OVCAR-3 ovarian 36.8% | HS 578T breast 16.3% | NCI/ADR-RES ovarian 83.9% | T-47D breast 47.8% | BT-549 breast 25.2% | MDA-MB-435 melanoma 36.8% | SW-620 colon 26.6% | MCF7 breast 41.7% | HCT-116 colon 37% | HCC-2998 colon 50.3% | KM12 colon 11.7%

Nc1cccc(-c2nc3sccn3c2-c2ccnc(NCCNS(=O)(=O)c3ccc(C(F)(F)F)cc3)n2)c1
inactive: SR leukemia 35.4% | RPMI-8226 leukemia 61.7% | OVCAR-8 ovarian 38.3% | OVCAR-5 ovarian 90.5% | OVCAR-4 ovarian 43.2% | SK-OV-3 ovarian 53.5% | IGROV1 ovarian 36.3% | OVCAR-3 ovarian 53.4% | NCI/ADR-RES ovarian 71.5% | T-47D breast 46.2% | BT-549 breast 52.7% | MDA-MB-435 melanoma 27% | SW-620 colon 100% | MCF7 breast 32.8% | HCT-116 colon 55.1% | HCC-2998 colon 121% | KM12 colon 61.5%
active: HS 578T breast -15.1%

COc1ccc(/C=C2\Oc3cc(OCCCN4CCCC4)ccc3C2=O)c(OC)c1
inactive: RPMI-8226 leukemia 66.9% | OVCAR-8 ovarian 80% | OVCAR-5 ovarian 100% | OVCAR-4 ovarian 90.3% | SK-OV-3 ovarian 110% | IGROV1 ovarian 88.2% | OVCAR-3 ovarian 97.4% | HS 578T breast 94.5% | NCI/ADR-RES ovarian 91% | T-47D breast 99% | BT-549 breast 95.4% | MDA-MB-435 melanoma 97% | SW-620 colon 33.5% | MCF7 breast 44.4% | HCT-116 colon 10.6% | HCC-2998 colon 86.3% | KM12 colon 67.1%
active: SR leukemia -26.5%

Nc1cccc(Cl)c1N
inactive: SR leukemia 92.5% | RPMI-8226 leukemia 69.3% | OVCAR-8 ovarian 105% | OVCAR-5 ovarian 108% | OVCAR-4 ovarian 94.4% | SK-OV-3 ovarian 94.3% | IGROV1 ovarian 88% | OVCAR-3 ovarian 109% | HS 578T breast 98.9% | NCI/ADR-RES ovarian 102% | T-47D breast 54.6% | BT-549 breast 97.6% | MDA-MB-435 melanoma 106% | SW-620 colon 101% | MCF7 breast 39.6% | HCT-116 colon 100% | HCC-2998 colon 84.2% | KM12 colon 99.5%

CC1CCC(C)N(C)C1 (stereo not drawn)
inactive: SR leukemia 88.1% | RPMI-8226 leukemia 89.7% | OVCAR-8 ovarian 105% | OVCAR-5 ovarian 106% | OVCAR-4 ovarian 107% | SK-OV-3 ovarian 102% | IGROV1 ovarian 106% | OVCAR-3 ovarian 112% | HS 578T breast 108% | NCI/ADR-RES ovarian 107% | T-47D breast 96.9% | BT-549 breast 87.6% | MDA-MB-435 melanoma 111% | SW-620 colon 113% | MCF7 breast 96.5% | HCT-116 colon 97.9% | HCC-2998 colon 85.2% | KM12 colon 110%

COC1=C(OC)C(=O)C(CCCCCCCCCC[P+](c2ccccc2)(c2ccccc2)c2ccccc2)=C(C)C1=O
inactive: NCI/ADR-RES ovarian 60.7%
active: SR leukemia -27% | RPMI-8226 leukemia -62.5% | OVCAR-8 ovarian -48.3% | OVCAR-5 ovarian 3.19% | OVCAR-4 ovarian 2.19% | SK-OV-3 ovarian -40% | IGROV1 ovarian -31.6% | OVCAR-3 ovarian -34.2% | HS 578T breast -58.9% | T-47D breast -59% | BT-549 breast -78.9% | MDA-MB-435 melanoma -82.6% | SW-620 colon -13.2% | MCF7 breast -49.9% | HCT-116 colon 6.18% | HCC-2998 colon -18.3% | KM12 colon -37.5%

COc1cc([N+](=O)[O-])c2ncccc2c1O
inactive: SR leukemia 107% | RPMI-8226 leukemia 75.6% | OVCAR-8 ovarian 78.5% | OVCAR-5 ovarian 76.4% | OVCAR-4 ovarian 104% | SK-OV-3 ovarian 37% | IGROV1 ovarian 51.8% | OVCAR-3 ovarian 83.1% | NCI/ADR-RES ovarian 91.1% | T-47D breast 94.8% | BT-549 breast 86.9% | MDA-MB-435 melanoma 51.8% | SW-620 colon 58.6% | MCF7 breast 49% | HCT-116 colon 76.7% | HCC-2998 colon 26.2%
active: HS 578T breast -3.86% | KM12 colon -2.23%

Cc1nn(-c2ccc(Cl)cc2)c2ncnc(N/N=C/c3cccc([N+](=O)[O-])c3)c12
active: OVCAR-3 ovarian 8.17%
inactive: SR leukemia 51.3% | RPMI-8226 leukemia 66.3% | OVCAR-8 ovarian 99.7% | OVCAR-5 ovarian 106% | OVCAR-4 ovarian 94.5% | SK-OV-3 ovarian 104% | IGROV1 ovarian 94.7% | HS 578T breast 99.3% | NCI/ADR-RES ovarian 105% | T-47D breast 101% | BT-549 breast 106% | MDA-MB-435 melanoma 97.1% | SW-620 colon 88.9% | MCF7 breast 103% | HCT-116 colon 104% | HCC-2998 colon 94.8% | KM12 colon 66.5%

Cc1cc(C2=NNC(=O)Cc3cc4c(cc32)OCCO4)cc(C)c1N
inactive: SR leukemia 27.5% | RPMI-8226 leukemia 52.8% | OVCAR-8 ovarian 54.8% | OVCAR-5 ovarian 75.8% | OVCAR-4 ovarian 56.8% | SK-OV-3 ovarian 20.2% | IGROV1 ovarian 44.7% | HS 578T breast 24.9% | T-47D breast 46.1% | BT-549 breast 30.7% | SW-620 colon 26.5% | MCF7 breast 16.7% | HCT-116 colon 20.4% | HCC-2998 colon 48.8% | KM12 colon 24%
active: OVCAR-3 ovarian -28.5% | NCI/ADR-RES ovarian -4.6% | MDA-MB-435 melanoma -12.6%

CCN(CC)c1ccc(CNc2ccnc3ccccc23)cc1
active: SR leukemia 9.72%
inactive: RPMI-8226 leukemia 25.2% | OVCAR-8 ovarian 47.4% | OVCAR-5 ovarian 81.7% | OVCAR-4 ovarian 17.1% | SK-OV-3 ovarian 61.4% | IGROV1 ovarian 78.2% | OVCAR-3 ovarian 52.5% | HS 578T breast 90.1% | NCI/ADR-RES ovarian 40% | T-47D breast 29% | BT-549 breast 45.4% | MDA-MB-435 melanoma 48.2% | SW-620 colon 70.8% | MCF7 breast 33.3% | HCT-116 colon 30.3% | HCC-2998 colon 36.9% | KM12 colon 73.6%

O=C(Nc1ccncc1)C(=O)c1cn(S(=O)(=O)c2ccc(Oc3ccccc3)cc2)c2ccccc12
inactive: SR leukemia 92.9% | RPMI-8226 leukemia 76.4% | OVCAR-8 ovarian 99.3% | OVCAR-5 ovarian 87.5% | OVCAR-4 ovarian 88.3% | SK-OV-3 ovarian 86.4% | IGROV1 ovarian 82.7% | OVCAR-3 ovarian 112% | HS 578T breast 92% | NCI/ADR-RES ovarian 92.5% | T-47D breast 66.4% | BT-549 breast 94.9% | MDA-MB-435 melanoma 94.1% | SW-620 colon 94.2% | MCF7 breast 94.3% | HCT-116 colon 87.9% | HCC-2998 colon 81.5% | KM12 colon 99.1%

S=c1[nH]nc(-c2cc3ccc2CCc2ccc(cc2)CC3)n1C1CC1
inactive: SR leukemia 109% | RPMI-8226 leukemia 106% | OVCAR-8 ovarian 107% | OVCAR-5 ovarian 99.1% | OVCAR-4 ovarian 89.4% | SK-OV-3 ovarian 113% | IGROV1 ovarian 101% | OVCAR-3 ovarian 108% | HS 578T breast 101% | NCI/ADR-RES ovarian 103% | T-47D breast 97.7% | BT-549 breast 107% | MDA-MB-435 melanoma 97.3% | SW-620 colon 99.8% | MCF7 breast 90.5% | HCT-116 colon 92.3% | HCC-2998 colon 115% | KM12 colon 99.6%

O=C(c1ccccc1)C1OC1c1ccc([N+](=O)[O-])cc1 (stereo not drawn)
inactive: SR leukemia 33.6% | RPMI-8226 leukemia 55.9% | OVCAR-8 ovarian 68.9% | OVCAR-5 ovarian 102% | OVCAR-4 ovarian 59.9% | SK-OV-3 ovarian 97.3% | IGROV1 ovarian 53.4% | OVCAR-3 ovarian 59.7% | HS 578T breast 88.8% | NCI/ADR-RES ovarian 57.9% | T-47D breast 52.6% | BT-549 breast 68.5% | MDA-MB-435 melanoma 39% | MCF7 breast 64.1% | HCT-116 colon 13.7% | HCC-2998 colon 115% | KM12 colon 62.6%
active: SW-620 colon 9.23%
